PubChem BioAssay (NCI)
Compounds without any hit were thinned out: in the full panel of roughly 83,000, 20% have a hit.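 A percent growth of 40 corresponds to 60% growth inhibition; 0 means no net growth; -100 means all cells died. Active threshold: below 10.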 Active and inactive are the calls of the source.

Test system: MALME-3M melanoma
Assay: NCI-60 one-dose screen, 48 h (100 = growth as untreated, 0 = no growth, -100 = all killed)
Conditions: 10 µM unless noted

How did the growth turn out when `CC(C)C1=NOC(=O)C1=Cc1cn(-c2ccccc2)nc1-c1ccccc1` was run?
Its growth is 90.5% (inactive).

Which growth does the source give for `CCN(CC)CCCNCc1cc(-c2ccccc2)nc2ccccc12` here?
Its growth is 50.7% (inactive).

Which growth does the source give for `CCOC(=O)CCC[P+](c1ccccc1)(c1ccccc1)c1ccccc1` here?
Its growth is 75.4% (inactive).

`Cc1cccc(C[C@H](NC(=O)Nc2ccc(Cl)cc2F)C(=O)N[C@@H]2C(=O)N3C[C@H](O)C[C@H]3C(=O)N3CCN(C)C[C@H]3C(=O)N[C@@H](C)C(=O)N3C[C@H](C)C[C@H]3C(=O)O[C@H]2C)c1` was tested. Which growth did it give?
Its growth is 42.9% (inactive).

How did the growth turn out when `COc1cc(C)cc2oc3oc(=O)c(C(=O)c4cc5cc(Br)ccc5o4)cc3c(=O)c12` was run?
Its growth is 98.8% (inactive).

Which growth does the source give for `COc1ccc(CC(C#N)c2ccc(Cl)cc2)cc1` (stereo not drawn) here?
Its growth is 89.3% (inactive).

Which growth does the source give for `Clc1ccc(/C=N/Nc2nc3ccccc3s2)c(Cl)c1` here?
Its growth is 79.6% (inactive).

For `Nc1nc(SCc2cccc([N+](=O)[O-])c2)c2[nH]cnc2n1`, which growth is on record?
The growth was 107% (inactive).

`COC(=O)[C@]12CCC(C)(C)C[C@H]1C1=CC[C@@H]3[C@@]4(C)C/C(=C/c5cccnc5)C(=O)C(C)(C)[C@@H]4CC[C@@]3(C)[C@]1(C)CC2` was tested. Which growth did it give?
The growth was -79.7% [100 µM] (active).

For `Cn1cc(-c2nnc(-c3cn(C)c4ncccc34)o2)c2ccccc21`, which growth is on record?
Its growth is 19.3% (inactive).

How did the growth turn out when `Cc1ccc(C2=C/C(=C/c3ccc(Br)cc3)C(=O)N2CCc2ccc(S(N)(=O)=O)cc2)cc1` was run?
The growth was 93.4% (inactive).

How did the growth turn out when `COc1ccc2nc3cc(Cl)ccc3c(Nc3ccc(O)cc3)c2c1` was run?
The growth was 83.5% (inactive).

`CCCCN(CC)CC(CC)Nc1cc(OC)cc2cccnc12` (stereo not drawn) was tested. Which growth did it give?
Its growth is 110% (inactive).

How did the growth turn out when `O=C(Nc1cccc2ccccc12)c1cc2ccccc2cc1O` was run?
The growth was -12.3% (active).

For `C=C(C)[C@@H]1CC[C@]2(COCCC#N)CC[C@]3(C)[C@H](CC[C@@H]4[C@@](C)(CCCNCCC#N)[C@H](C(=C)C)CC[C@]43C)[C@@H]12`, which growth is on record?
Its growth is -47.8% [100 µM] (active).

Which growth does the source give for `Cc1ccc(-c2cn(C/C=C3\C=CN(S(=O)(=O)c4ccccc4)CC3)nn2)cc1` here?
Its growth is 104% (inactive).

With `CN(C)c1ccc(-c2ccc(-c3ccc(C(=N)N)cc3)s2)cc1` as the molecule, how does the growth read?
Its growth is 88.1% (inactive).

How did the growth turn out when `CCOC(=O)c1nn(C2CCCCO2)c2ccc(NC(=O)CN3CCOCC3)cc12` (stereo not drawn) was run?
The growth was 104% (inactive).

With `Cn1cc(-c2noc(-c3cn(C)c4ncc(Br)cc34)n2)c2cc(Cl)ccc21` as the molecule, how does the growth read?
The growth was 35.4% (inactive).

Which growth does the source give for `Cc1cc2c(C(C)C)c(O)c(O)c(C=NCc3ccoc3)c2c(O)c1-c1c(C)cc2c(C(C)C)c(O)c(O)c(C=NCc3ccco3)c2c1O` here?
Its growth is 66.4% (inactive).

Which growth does the source give for `Cc1cccc(C[C@H](NC(=O)Nc2ccc(C)cc2F)C(=O)N[C@@H]2C(=O)N3C[C@H](O)C[C@H]3C(=O)N3CCN(C)C[C@H]3C(=O)N[C@@H](C)C(=O)N3C[C@H](C)C[C@H]3C(=O)O[C@H]2C)c1` here?
Its growth is 39.9% (inactive).

For `COc1cc2c(c(Br)c1N)-c1cc(Br)c(N)cc1C2=O`, which growth is on record?
The growth was 76.7% (inactive).

Which growth does the source give for `CCN(CC)CCSC(=O)C(O)(c1ccccc1)C1CCCC1` (stereo not drawn) here?
Its growth is 116% (inactive).

With `CCN(CC)CCCOc1ccc2c(c1)O/C(=C\c1cccc(OC)c1)C2=O` as the molecule, how does the growth read?
The growth was 90.5% (inactive).

How did the growth turn out when `CCOC(=O)/C(C#N)=C(\C)CCc1ccccc1` was run?
Its growth is 96.5% (inactive).

With `O=C(CCN1CCCCC1)c1ccc(Cl)cc1` as the molecule, how does the growth read?
Its growth is 105% (inactive).

With `C[C@H]1[C@H](C)CC[C@]2(C(=O)O)CC[C@]3(C)C(=CC[C@@H]4[C@@]5(C)C/C(=C/c6ccco6)C(=O)C(C)(C)[C@@H]5CC[C@]43C)[C@H]12` as the molecule, how does the growth read?
Its growth is -86% [100 µM] (active).

How did the growth turn out when `Cc1ccc(NC(=O)N[C@@H](Cc2cc(F)cc(F)c2)C(=O)N[C@@H]2C(=O)N3CCC[C@H]3C(=O)N3CCOC[C@H]3C(=O)N[C@@H](C)C(=O)N3C[C@H](C)C[C@H]3C(=O)O[C@H]2C)cc1` was run?
Its growth is 33.6% (inactive).

Which growth does the source give for `CCCCOC(=O)c1c(C)[nH]c(/C=C2\N=C(c3ccc[nH]3)C=C2OC)c1C` here?
The growth was -56.5% (active).

With `O=C(O)c1cn(C2CC2)c2cc(N3CCN(Cc4cc(Cl)ccc4O)CC3)c(F)cc2c1=O` as the molecule, how does the growth read?
The growth was 80.7% (inactive).

With `C[n+]1cccc(NC(=O)c2ccc3ccc4ccc(C(=O)Nc5ccc[n+](C)c5)nc4c3n2)c1` as the molecule, how does the growth read?
Its growth is 81.4% (inactive).

`O=c1cc(-c2ccccc2)oc2cc(OCc3cn(Cc4ccc(F)cc4)nn3)cc(O)c12` was tested. Which growth did it give?
Its growth is 6.44% [100 µM] (active).

How did the growth turn out when `CCc1ccc(NC(=O)N[C@@H](Cc2cc(F)cc(F)c2)C(=O)N[C@@H]2C(=O)N3C[C@H](O)C[C@H]3C(=O)N3CCOC[C@H]3C(=O)N[C@@H](C)C(=O)N3C[C@H](C)C[C@H]3C(=O)O[C@H]2C)cc1` was run?
Its growth is 39.4% (inactive).
